This is an account of results in PubChem BioAssay (Tox21).

Several values for one entry are separate records, joined by “and”; a condition that tells them apart may be missing. Equal values may be shown once. Records with an inconclusive call do not appear. Some structures have more than one record in an assay (separate samples or runs), and their calls can disagree. Activity calls are given as the source filed them. Unless noted, the call rests on the fitted dose curve; in most records, active means well fitted curve in the direction sought with a large enough effect in the repeat runs; inconclusive means weak or mixed curves; inactive means no such curve, though single readings can be large; an effect the other way counts as inactive or inconclusive.

The nature of test [1]: qHTS assay for small molecules that induce genotoxicity in human embryonic kidney cells expressing luciferase-tagged ATAD5 (AID 651632). Further: nearly all actives have a fitted effect of over 15% in size. In short, it runs like this: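 Quantitative HTS in HEK293T expressing luciferase-tagged ATAD5, whose levels rise upon DNA damage. Exposure ran 16 hr at 37C and 5% CO2, with luminescence read 30 min after Amplite addition at room temperature.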
Background: In qHTS, concentration-response curves come from the screen itself.

A short description of test [2]: qHTS assay for small molecule agonists of the p53 signaling pathway - cell viability (AID 651633; calls by dose curve; further: nearly all actives have a fitted effect of over 30% in size; further: potency means the concentration at half of the fitted maximal effect). In short, it runs like this: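 p53RE-bla cells were treated with compound for 16 hours at 37 C. Cytotoxicity was then measured as CellTiter-Glo luminescence after 30 min at room temperature.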
The nature of test [3]: qHTS assay for small molecules that induce genotoxicity in human embryonic kidney cells expressing luciferase-tagged ATAD5 - cell viability (AID 651634; calls by dose curve; further: nearly all actives have a fitted effect of over 25% in size). Put shortly:
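After 15.5 hr incubation with compound at 37C, 5% CO2, HEK293T ATAD5-luciferase cells received CellTiter-Fluor reagent; fluorescence intensity was quantified following 30 min at 37C.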

Test [4] can be described thus: qHTS assay for small molecule disruptors of the mitochondrial membrane potential - cell viability (AID 720634; calls by dose curve; further: nearly all actives have a fitted effect of over 20% in size; further: potency means the concentration at half of the fitted maximal effect). Put shortly:
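ATP-based luminescent viability readout (CellTiter-Glo, 30 min, room temperature) in HepG2 cells multiplexed with the m-MPI membrane potential dye; compound exposure lasted 1 hr at 37 C.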

Test [5] is described as follows: qHTS assay to test for compound auto fluorescence at 590 nm (red) in HepG2 cells (AID 720674). In short, it runs like this:
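Seeding: 2,000 HepG2 cells/well, MEM/10% FBS, overnight 37 C. Dosing: compound vs DMSO. Incubation: 1 hr, 37 C, 5% CO2. Read: fluorescence 540 ex/590 em, Rose Bengal sodium as red reference.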

Test [6] in a line: qHTS assay to test for compound auto fluorescence at 535 nm (green) in HepG2 cells (AID 720675).
A short description of test [7]: qHTS assay to test for compound auto fluorescence at 460 nm (blue) in HEK293 cells (AID 720678). In short, it runs like this:
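HEK293 cells (2,000/well, medium with 10% dialyzed FBS) attached 4-5 hr, then exposed to compound overnight at 37C, 5% CO2. Blue fluorescence read at 405/460 nm, with triamterene as reference fluorophore.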

Test [8] can be described thus: qHTS assay to test for compound auto fluorescence at 590 nm (red) in HEK293 cells (AID 720679). Put shortly:
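HEK293 cells (2,000/well, 10% dialyzed FBS) attached 4-5 hr, then dosed with compound or DMSO and incubated overnight at 37C, 5% CO2. Red fluorescence read at 540/590 nm, Rose Bengal sodium as reference fluorophore.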

The nature of test [9]: qHTS assay to test for compound auto fluorescence at 535 nm (green) in HEK293 cells (AID 720680).
Test [10] is described as follows: qHTS assay to test for compound auto fluorescence at 460 nm (blue) in HEK293 cell free culture (AID 720681). Put shortly:
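Compounds were added to cell-free DMEM with 10% FBS and fluorescence read directly. The blue channel used 405 nm excitation and 460 nm emission, with triamterene as the reference fluorophore.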

Test [11] is described as follows: qHTS assay to test for compound auto fluorescence at 535 nm (green) in HEK293 cell free culture (AID 720682). In short, it runs like this:
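Green-channel intensity (Ex/Em 485/535 nm) was recorded from compound-treated wells containing only DMEM with 10% FBS. Fluorescein provided the equivalency standard.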

The nature of test [12]: qHTS assay to test for compound auto fluorescence at 590 nm (red) in HEK293 cell free culture (AID 720683). In short, it runs like this:
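Cell-free wells of DMEM with 10% FBS received compound, and intrinsic fluorescence was read at excitation/emission 540/590 nm. Values expressed as equivalence to Rose Bengal sodium.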

The nature of test [13]: qHTS assay to test for compound auto fluorescence at 590 nm (red) in HepG2 cell free culture (AID 720684). Put shortly:
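Auto fluorescence equivalency versus Rose Bengal sodium, red channel Ex/Em 540/590 nm; compounds in cell-free MEM/10% FBS; DMSO vehicle control.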

The nature of test [14]: qHTS assay to test for compound auto fluorescence at 460 nm (blue) in HepG2 cell free culture (AID 720685). In short, it runs like this:
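Cell-free plates of MEM plus 10% FBS received 23 nL compound or DMSO vehicle; blue-channel (405/460 nm) intensity scored against triamterene as reference fluorophore.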

Test [15] is described as follows: qHTS assay to test for compound auto fluorescence at 535 nm (green) in HepG2 cell free culture (AID 720686).
Test [16] is described as follows: qHTS assay to test for compound auto fluorescence at 460 nm (blue) in HepG2 cells (AID 720687). In short, it runs like this:
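HepG2 cells in MEM with 10% FBS, attached overnight at 37 C, were exposed to compound or DMSO for 1 hr at 37 C, 5% CO2. Blue fluorescence was read at 405/460 nm, with triamterene as reference fluorophore.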

Test [17] addresses Glucocorticoid receptor (Homo sapiens) (UniProt P04150). Nature of the test: qHTS assay to identify small molecule agonists of the glucocorticoid receptor (GR) signaling pathway (AID 720691; active means well fitted activation curve with a large enough effect in the signal ratio in the repeat runs, not every such curve was filed as active; the % refers to the signal ratio). Put shortly: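 Cells: GR-bla HeLa, endogenous GR with stably integrated GRE-beta-lactamase reporter. Treatment 18 h, 37 C, compounds delivered in DMSO. Detection via LiveBLAzer B/G FRET substrate, 2 h RT, fluorescence intensity.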

Test [18] shares this target. The test is described as follows: qHTS assay to identify small molecule antagonists of the glucocorticoid receptor (GR) signaling pathway (AID 720692; active means well fitted inhibition curve with a large enough effect in the signal ratio in the repeat runs, not every such curve was filed as active; the % refers to the signal ratio; further: potency means the concentration at half of the fitted maximal effect). In short, it runs like this: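 Quantitative HTS in antagonist format: HeLa cells expressing endogenous GR and a stably integrated GRE-bla reporter, stimulated with 5 nM dexamethasone (final) alongside test compounds for 18 h.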

A short description of test [19]: qHTS assay for small molecule disruptors of the mitochondrial membrane potential (AID 720635). Further: potency means the concentration at half of the fitted maximal effect. Put shortly:
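HepG2 cells exposed to compound 1 hr at 37C, then Mito-MPS dye 30 min. Ratio read of aggregate (540/590 nm) versus monomer (490/535 nm) fluorescence.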

Sequence of Glucocorticoid receptor (Homo sapiens) (P04150 whole entry, looked up): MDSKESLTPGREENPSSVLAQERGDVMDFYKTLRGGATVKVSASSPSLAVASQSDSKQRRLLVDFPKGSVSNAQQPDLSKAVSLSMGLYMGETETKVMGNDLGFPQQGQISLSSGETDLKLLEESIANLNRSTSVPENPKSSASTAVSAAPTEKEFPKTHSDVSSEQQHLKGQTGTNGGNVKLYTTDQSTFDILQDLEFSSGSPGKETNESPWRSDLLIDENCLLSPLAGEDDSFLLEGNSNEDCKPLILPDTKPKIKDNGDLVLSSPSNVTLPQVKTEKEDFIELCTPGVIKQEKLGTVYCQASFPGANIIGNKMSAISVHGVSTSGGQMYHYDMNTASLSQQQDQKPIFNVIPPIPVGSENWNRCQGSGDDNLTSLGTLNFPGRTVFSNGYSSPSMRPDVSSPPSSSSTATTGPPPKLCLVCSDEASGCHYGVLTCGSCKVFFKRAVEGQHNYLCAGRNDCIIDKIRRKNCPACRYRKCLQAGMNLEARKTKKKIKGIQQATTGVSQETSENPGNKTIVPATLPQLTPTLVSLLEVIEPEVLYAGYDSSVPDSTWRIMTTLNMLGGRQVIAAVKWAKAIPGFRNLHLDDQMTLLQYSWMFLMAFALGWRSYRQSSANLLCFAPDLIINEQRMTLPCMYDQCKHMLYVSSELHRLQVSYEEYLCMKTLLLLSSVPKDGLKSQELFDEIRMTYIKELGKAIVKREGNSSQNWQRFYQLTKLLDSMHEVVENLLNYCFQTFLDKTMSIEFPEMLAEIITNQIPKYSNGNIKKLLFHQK

On to `O=C(O)CCCCCCCCCCCBr`, for which the Potency result in test [1], in test [2], in test [3], in [4], in [7] and in test [10] was “inactive” each time. Further, the Potency entry in test [14], in test [16], in test [17] and in test [18] was “inactive” each time. The compound was classed as inactive in test [5], in [6], in test [8], in test [9], in test [11] and in [12]. For the same compound, the compound was classed as inactive in test [13] and in [15].

As to `C[C@]12CC[C@@H]3c4ccc(O)cc4CC[C@H]3[C@@H]1CC[C@@H]2OC(=O)CCC1CCCC1`, the Potency entry in [1], in test [2], in [3], in [7], in test [10] and in [14] was “inactive” in each case. Moreover, in test [16], the Potency entry is “inactive”. Besides, the Potency entry in test [4] is “inactive and 61.1 µM (active)”; in [19] it was 17.2 µM (active); in test [18], 10.7 µM (active) and 8.49 µM (active). For the same compound, the call in test [5], in test [6], in [8], in test [12], in test [13] and in test [15] was inactive.

Take `Oc1ccc(Cl)c2cccnc12`: the Potency result in [1], in [2], in [3], in test [4], in test [7] and in test [10] was “inactive” in each case. In addition, the Potency result in test [14], in test [16], in test [17] and in [18] was “inactive” each time. Further, in [19], the Potency was 11.9 µM (active). The result in [5], in [6], in test [8], in test [9], in test [11] and in [12] was inactive. Further, the compound was called inactive in test [13] and in test [15].

With `CC1=Nc2ccc3ccccc3c2C1(C)C`, the Potency result in test [1], in test [2], in test [3], in [4], in test [7] and in test [10] was “inactive” in each case. The Potency entry in test [14] and in test [16] was “inactive” each time. The Potency in test [19] is 19.3 µM (active). Besides, the compound was called inactive in [5], in test [6], in [8], in test [9], in test [11] and in [12]. The result in [13] and in [15] was inactive.

For `COC(=O)CCS`, the Potency entry in test [1], in test [2], in [3], in test [4], in test [19] and in test [10] was “inactive” each time. In addition, the Potency entry in test [14], in test [16], in [17] and in test [18] was “inactive” each time. In addition, the call in test [5], in test [6], in [8], in [9], in [11] and in test [12] was inactive. In addition, the call in [13] and in test [15] was inactive.

On to `Oc1c(I)cc(I)c2cccnc12`, for which the Potency entry in test [1], in [3], in test [4], in test [7], in test [10] and in test [14] was “inactive” in each case. Also, in test [16], the Potency entry is “inactive”. Also, in test [2], the Potency was 10.6 µM (active). Also, the compound was called inactive in [5], in test [6], in test [8], in [9], in test [11] and in [12]. Moreover, the call in [13] and in [15] was inactive.

Turning to `CC(C)(c1ccccc1)c1ccccc1`, the Potency result in [1], in [2], in test [3], in [4], in test [7] and in [10] was “inactive” in each case. The Potency entry in [14] and in test [16] was “inactive” in each case. The compound was classed as inactive in [5], in test [6], in [8], in test [9], in test [12] and in [13]. Moreover, in [15], the compound was called inactive.
